Test results: PubChem BioAssay (NCI)
Compounds without any hit were thinned out: in the full panel of roughly 83,000, 20% have a hit.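 Assay: single dose, 48 h. Readout: percent growth (0 = no net growth; negative = cell death). Active: <10.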 Unmarked numbers belong to inactive results. Active and inactive are the calls of the source.

Tests used:
Assay in all cases: NCI-60 one-dose screen, 48 h (100 = growth as untreated, 0 = no growth, -100 = all killed)
Conditions in all cases: 10 µM unless noted
T-47D breast = system: T-47D breast
BT-549 breast = system: BT-549 breast
MDA-MB-435 melanoma = system: MDA-MB-435 melanoma
SW-620 colon = system: SW-620 colon
MCF7 breast = system: MCF7 breast
HCT-116 colon = system: HCT-116 colon
HCC-2998 colon = system: HCC-2998 colon
KM12 colon = system: KM12 colon

SMILES	growth (T-47D breast)	growth (BT-549 breast)	growth (MDA-MB-435 melanoma)	growth (SW-620 colon)	growth (MCF7 breast)	growth (HCT-116 colon)	growth (HCC-2998 colon)	growth (KM12 colon)
CC(C)SC1=NC(=C(C(=N1)NC2=ClC=CC=C2)C#N)C3=CC=CC=C3	55%	110%	62.3%	50.5%	39.9%	27.9%	84.1%	79.3%
O=C1c2c(c3c4cccnc4[nH]c3c3ccc4ccccc4c23)C(=O)N1CCN1CCNCC1	99.2%	102%	89.9%	55.9%	27.8%	36.6%	81.8%	73.6%
COc1ccc(NC(=O)Cn2cc(CN3C(=O)c4ccc([N+](=O)[O-])cc4C3=O)nn2)cc1	95.5%	111%	110%	97.5%	91.3%	109%	102%	106%
COc1cc(/C=N/n2cnc3oc(-c4ccccc4)cc3c2=N)cc(CN2CCCCC2)c1O	-33.1% (active)	-55.4% (active)	-91.8% (active)	-70% (active)	-80.5% (active)	-89.1% (active)	-46.8% (active)	-72.6% (active)
O=C(NCCCNc1cc(-c2cn(-c3ccccc3)nc2-c2cccc(O)c2)ccn1)Nc1ccc(F)cc1	11.3%	22%	-39.5% (active)	13.5%	10.8%	10.4%	-60.3% (active)	2.62% (active)
N#Cc1c(NC(=O)c2ccc(F)c(Cl)c2)sc2c1CCC(=O)C2	-18.3% (active)	2.09% (active)	-39.5% (active)	-24% (active)	4.86% (active)	0.878% (active)	25.8%	4.23% (active)
O=C(CCCCCCN1CC(=O)N2[C@@H](c3cc(F)cc(F)c3)c3[nH]c4ccccc4c3C[C@H]2C1=O)NO	30.6%	98.6%	47.9%	46.9%	52%	27.3%	82.4%	69.7%
CN1CCN(Cc2ccc(NC(=O)c3cncc(C#Cc4[nH]nc5ncncc45)c3)cc2C(F)(F)F)CC1	39.2%	118%	38.9%	31.6%	46%	17.7%	44.3%	10.5%
CNC(=O)c1cc(N2CCc3cc(NC(=O)Nc4ccc(Cl)c(Cl)c4)ccc32)ccn1	63.4%	77%	84.2%	114%	63.3%	92.7%	98%	30.4%
C=C(C)[C@@H]1CC[C@]2(C(=O)NCCCN(CCC#N)CCC#N)CC[C@]3(C)[C@H](CC[C@@H]4[C@@]5(C)CCC(=O)C(C)(C)[C@@H]5CC[C@]43C)[C@@H]12	91.2%	118%	101%	100%	84.9%	97.1%	104%	95.9%
O=C(/C=C/c1cn(-c2ccccc2)nc1-c1ccc(Cl)cc1)c1cc2ccccc2oc1=O	44.1%	92.5%	57.6%	74%	33.9%	25.4%	102%	80.3%
O=C(CCCCCCN1CC(=O)N2[C@@H](c3cccc(Cl)c3)c3[nH]c4ccccc4c3C[C@H]2C1=O)NO	19.6%	82.7%	31.2%	26.3%	38%	14.8%	72.1%	54.9%
CCCCOc1ccc(S(=O)(=O)N2CCN(c3nccc(N4CCOCC4)n3)CC2)cc1	69%	13%	14.5%	34.8%	87.5%	12.6%	33.8%	16%
Oc1ccc(CSc2nnc(-c3ccccc3)o2)c2cccnc12	4.16% (active)	29.4%	21.8%	14.5%	9.21% (active)	16.6%	37.6%	17.3%
COc1cc(/C=N/Nc2ccnc3cc(Cl)ccc23)cc(OC)c1O	-56.5% (active)	103%	-85.9% (active)	-30.4% (active)	-72.3% (active)	-68.7% (active)	-81.9% (active)	-53.8% (active)
CS(=O)(=O)c1ccc2c(c1)c1c(n2S(=O)(=O)c2ccc(Cl)cc2)CCCC1	23%	-1.38% (active)	-11% (active)	9.36% (active)	16.9%	19.2%	30.1%	29.3%

SMILES	growth (T-47D breast)	growth (BT-549 breast)	growth (MDA-MB-435 melanoma)	growth (SW-620 colon)	growth (MCF7 breast)	growth (HCT-116 colon)	growth (HCC-2998 colon)	growth (KM12 colon)
COc1ccc(NC(=O)[C@H](C)NC(=O)OC(C)(C)C)cc1C(=O)Nc1cccc(-c2cc(=O)c3c(OC)c(OC)c(OC)cc3o2)c1	-24.7% (active)	-85% (active)	7.35% (active)	-25.6% (active)	-9.71% (active)	-61.7% (active)	-60.8% (active)	-36.4% (active)
O=C(Nc1cc(Cl)cc(Cl)c1)Nc1ccc2oc(=O)ccc2c1	3.54% (active)	29%	13.9%	17.3%	5.48% (active)	1.36% (active)	27.3%	11.5%
CCC(CC)n1c(=O)c(SC2=NC3C(NN2)N(CC)C(=O)N3CC)c(C(=O)O)c2ccccc21 (stereo not drawn)	68.4%	-21.6% (active)	0.0073% (active)	21.7%	17.4%	6.91% (active)	24%	20.7%
COc1cc(CNC(=O)/C=C/c2ccccc2)ccc1OCC(=O)NO	99.6%	107%	102%	107%	89.9%	98.7%	104%	99.3%
CC[C@@](C)(NC(=O)C(C)(C)NC(=O)[C@@H](NC(=O)[C@@H]1CCCN1C(=O)C(C)(C)NC(=O)[C@H](CC(C)C)NC(=O)CNC(=O)C(C)(C)NC(=O)[C@@H](NC(=O)C(C)(C)NC(=O)[C@H](CCC(N)=O)NC(=O)[C@H](C)NC(=O)C(C)(C)NC(=O)[C@H](C)NC(=O)C(C)(C)NC(=O)[C@H](C)NC(=O)C(C)(C)NC(C)=O)C(C)C)C(C)C)C(=O)N[C@@H](CCC(N)=O)C(=O)N[C@@H](CCC(N)=O)C(=O)N[C@H](CO)CC1CCCCC1	12.2% [5 µM]	-74.3% [5 µM] (active)	12.4% [5 µM]	49.1% [5 µM]	8.62% [5 µM] (active)	12.4% [5 µM]	28.9% [5 µM]	34.8% [5 µM]
CC1(C)CC[C@]2(C(=O)N3CCCNCC3)CC[C@]3(C)C(=CC[C@@H]4[C@@]5(C)CCC(=O)C(C)(C)[C@@H]5CC[C@]43C)[C@H]2C1	100%	112%	112%	101%	93.6%	103%	102%	105%
Cc1cc(O)c2c(c1)C(=O)C(c1c(C)cc3c(c1O)C(=O)C=CC3=O)=CC2=O	21.9%	113%	96.5%	8.08% (active)	49.9%	72.8%	112%	109%
CCN1CCN(Cc2ccc(C(=O)Nc3nc4ccc(Oc5ccnc(C(=O)NC)c5)cc4s3)cc2C(F)(F)F)CC1	18.7%	45.3%	46%	-17.2% (active)	16.3%	18%	62.8%	48.4%
CC[C@@](C)(NC(=O)C(C)(C)NC(=O)[C@@H](NC(=O)[C@@H]1CCCN1C(=O)C(C)(C)NC(=O)[C@H](CC(C)C)NC(=O)CNC(=O)C(C)(C)NC(=O)[C@@H](NC(=O)C(C)(C)NC(=O)[C@H](CCC(N)=O)NC(=O)[C@H](C)NC(=O)C(C)(C)NC(=O)[C@H](C)NC(=O)C(C)(C)NC(=O)[C@@H]1CCCN1C(=O)C(C)(C)NC(C)=O)C(C)C)C(C)C)C(=O)N[C@@H](CCC(N)=O)C(=O)N[C@@H](CCC(N)=O)C(=O)N[C@H](CO)Cc1ccccc1	0.666% [4.25 µM] (active)	-50.2% [4.25 µM] (active)	4.98% [4.25 µM] (active)	54.9% [4.25 µM]	9.62% [4.25 µM] (active)	27.8% [4.25 µM]	29.3% [4.25 µM]	29.5% [4.25 µM]
O=C(/C=C/Nc1ccc(S(=O)(=O)O)cc1)c1ccc(F)cc1	99.4%	119%	100%	94.8%	90%	107%	106%	104%
Cc1ccc(NC(=O)N[C@@H](Cc2cc(F)cc(F)c2)C(=O)NC2C(=O)N3CCC[C@H]3C(=O)N3CCCC[C@H]3C(=O)N[C@@H](C)C(=O)N3C[C@H](C)C[C@H]3C(=O)O[C@H]2C)c(F)c1 (stereo partly drawn)	31.5%	28.7%	21.2%	36.5%	15.5%	9.88% (active)	23.9%	38.7%
Cn1ccnc1C(=O)/C=C/c1ccc(C(=O)Nc2ccc(NC(=O)CCNC(=O)c3csc(Br)n3)cc2)cc1	58.9%	65.4%	44.2%	14.1%	17.7%	20.5%	106%	33.3%
C#CCOc1ccc(C(Nc2ccc(OC)cc2)c2nnnn2C2CCCCC2)cc1 (stereo not drawn)	94.1%	99.6%	101%	98.3%	91.7%	88.7%	101%	102%
N/C(=N\OC(=O)CSc1nc2ccccc2s1)c1ccc(Cl)cc1	96.6%	107%	101%	98%	97.4%	105%	105%	101%
COc1cc(-c2nc(SCc3ccc(C)cc3)[nH]c(=O)c2C#N)ccc1OCc1ccccc1	109%	156%	98.2%	107%	94.5%	112%	117%	102%
